# Screening data from PubChem BioAssay.
# Compounds with a hit are over-represented: about 3.1% of the library has one in this group of screens.
# Rtt109 Vps75: inhibitors of C. albicans Rtt109/Vps75 HAT, primary screen, biochemical, ThioGlo CoA-SH fluorescence, plate reader. purified Rtt109/Vps75, 4 h. inhibition, % at 34.9 µM. 0.16% of 330,000 active. AID 540336, 2011;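 active = inhibition of at least 50% in every replicate; inconclusive = best replicate reaches 50% inhibition but some replicates fall short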
# Target sequence (Q5AAJ8 whole entry, looked up): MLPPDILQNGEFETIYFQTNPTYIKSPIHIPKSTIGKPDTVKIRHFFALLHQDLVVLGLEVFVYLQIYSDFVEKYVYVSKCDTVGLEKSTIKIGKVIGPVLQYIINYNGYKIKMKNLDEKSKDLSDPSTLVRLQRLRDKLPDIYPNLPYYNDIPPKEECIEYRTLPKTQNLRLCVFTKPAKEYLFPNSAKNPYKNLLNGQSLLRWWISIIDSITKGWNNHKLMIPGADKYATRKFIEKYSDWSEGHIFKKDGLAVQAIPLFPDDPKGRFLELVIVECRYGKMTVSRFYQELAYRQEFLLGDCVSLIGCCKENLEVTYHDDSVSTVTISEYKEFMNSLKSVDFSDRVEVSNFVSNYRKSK
# Wnt act: Wnt/beta-catenin pathway activators, primary screen, cell-based, plate reader, single point; Wnt/beta-catenin reporter cell assay, activator; activation, % at 9.35 µM; 1.2% of 300,000 active; in the data active = activation above about 30%, passing the limit was not always enough; inconclusive = no clear call, values can overlap the other calls;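 also: 0% = neutral control wells and 100% = positive control wells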
# esBAF inh: Bmi1 luciferase reporter increase in mESCs, primary screen, esBAF inhibitor project, mouse ES cells, Bmi1 luciferase knock-in, single point | AID 602393, 2012 | reporter increase, % at 12.5 µM | 2% of 350,000 active | 24 h; 100% = twice the neutral-well signal; in the data active = activation above about 40%; inconclusive = no clear call, values can overlap the other calls;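 also: 0% = median of the plate's neutral control wells and 100% = double that signal; a rise in the Bmi1 reporter signal indicates esBAF inhibition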
# Statin myotox sup: suppressors of statin myotoxicity in C2C12 myotubes, primary screen, cell-based, single point, plate reader. C2C12 myotubes + simvastatin, ATP luminescence, 48 h; scaled: DMSO 0, geranylgeraniol control 100. 0.78% of 330,000 active. rescue of ATP level, % at 7.49 µM. AID 602340, 2012;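 active = mean ATP rescue above about 67%, or every replicate alone reaching that limit, limit read from the data, passing the limit was not always enough; inconclusive = no clear call, values can overlap the other calls; inactive = mean under the limit and some replicate under it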;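 also: myotubes were challenged with 10 µM simvastatin during compound exposure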
# MITF TRPM1 HTS: activators of MITF-driven TRPM1 promoter reporter, primary screen, cell-based, SK-MEL-5, luciferase, single point; activation, % at 12.5 µM; AID 588334, 2011; 0.75% of 300,000 active; SK-MEL-5 TRPM1-promoter luciferase, 24 h; % of positive control, neutral wells = 0;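 active = mean activation of at least 80% with every replicate also reaching 80%; inconclusive = mean reaches 80% but some replicate falls short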;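 also: 0% = neutral control wells and 100% = parthenolide positive control wells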
# * = called active by the depositor; ? = inconclusive; . = no result shown.
SMILES,Rtt109 Vps75,Wnt act,esBAF inh,Statin myotox sup,MITF TRPM1 HTS
C[C@H]1CN([C@@H](C)CO)C(=O)Cc2cc(NC(=O)CCCCCC(=O)Nc3ccccc3N)ccc2O[C@@H]1CN(C)Cc1ccc(-c2ccccc2)cc1,.,.,36,133*,.
COC(=O)C1=C(C)N(c2ccc(F)cc2)/C(=C/c2ccc(O)cc2)C1=O,0,-2,-3,115*,15
O=[N+]([O-])c1cc(C=NN2CCCCCC2)ccc1Cl,-3,40*,74*,-4,49
COCCNC(=O)C[C@H]1C[C@H]2c3cc(NS(=O)(=O)c4ccccc4)ccc3O[C@H]2[C@@H](CO)O1,.,.,-4,-3,.
CC(C)(C)c1cc(NCCCn2ccnc2)n2ncc(-c3ccccc3)c2n1,-1,53*,.,.,.
CCCOn1nnnc1-c1ccccc1,-12,-2,-7,120*,-3
COc1ccc(CNc2oc(-c3cccc4ccccc34)nc2C#N)cc1,-4,-1,-9,-12,-3
Nn1c(SCC(=O)NCCC2=CCCCC2)nnc1-c1cccnc1,6,2,.,15,-2
O=C(NC1CCCC1)c1cc(-c2ccc(Cl)cc2Cl)on1,8,28,19,-27,97*
CC(=O)Nc1ccccc1C(F)(F)F,9,2,.,.,.
CSc1cccc(CNC(=O)C2CCC(=O)N(CCc3ccccn3)C2)c1 (stereo not given),-10,-1,-1,5,-5
CC(C)Oc1ccc(C2CC(=O)N(c3cccc(C(=O)O)c3)C2=O)cc1 (stereo not given),9,11,56*,-6,23
C[C@H](CO)N1C[C@H](C)[C@H](CN(C)CC2CCCCC2)Oc2c(NS(=O)(=O)c3cn(C)cn3)cccc2C1=O,.,.,2,25,.
C(/C=C/c1ccccc1)=N/N1CCN(c2ccccc2)CC1,-10,-1,?,-49,94*
COc1ccc(CN(C)C[C@@H]2Oc3ccc(NS(=O)(=O)c4ccc(F)cc4)cc3CC(=O)N([C@@H](C)CO)C[C@@H]2C)cc1,.,.,4,13,.
Cc1cccc(NC(=O)COc2ccc3c(c2)CCC3)n1,7,2,10,-4,101*
CN(C)S(=O)(=O)c1cccc(-c2cn3cc(Cl)ccc3n2)c1,5,.,45*,7,48
CSc1ccccc1NC(=O)c1ccccc1N(Cc1ccccc1)S(C)(=O)=O,-6,-3,-9,102*,-11
CCOC(=O)c1ccc(NC(=O)c2nn(C)cc2Br)cc1,13,1,51*,-1,83*
O=C(Nc1ccc(F)cc1)c1ccccc1NC(=O)C1CC=CCC1C(=O)O (stereo not given),-9,6,7,4,3
CC(C)CNC(=O)c1ccccc1NC(=O)c1ccccc1N(C)S(C)(=O)=O,-4,.,2,6,-4
O=c1[nH]c(/C=C/c2ccccn2)nc2ccccc12,-5,17,44*,-8,50
O=C(Nc1ccc(F)c(Cl)c1)c1ccc2sc([C@H]3C[C@H](O)[C@@H](CO)O3)nc2c1,.,-3,62*,-27,.
N#C/C(=N\Nc1ccc(F)cc1)C(=O)C1CC1,.,10,.,.,.
C[C@H](CO)N1C[C@H](C)[C@@H](CN(C)S(=O)(=O)c2cn(C)cn2)Oc2ncc(C3=CCCC3)cc2C1=O,.,.,-5,-7,.
SMILES,Rtt109 Vps75,Wnt act,esBAF inh,Statin myotox sup,MITF TRPM1 HTS
CCOC(=O)c1ccc2nc(NC(=O)c3ccco3)sc2c1,-6,74*,-35,-94,27
CCC(=O)Nc1ccc2c(c1)C(=O)N(C)[C@H]1CC[C@@H](CC(=O)N3CCc4ccccc4C3)O[C@H]1CO2,.,.,0,0,.
Brc1csc(/C=N/Nc2nc3ccccc3s2)c1,-6,.,.,.,84*
Cc1nc(N2CCOCC2)c2cc(-c3ccccc3)sc2n1,13,.,16,-4,46
CCCNC(=O)C[C@H]1CC[C@@H]2[C@H](COc3ccc(NC(=O)c4cscn4)cc3C(=O)N2C)O1,.,.,-1,-3,.
CCOC(=O)c1csc(NC(=O)c2cc3ccccc3o2)n1,-5,6,64*,-13,44
